From PubChem BioAssay (NCATS)
Where “and” joins values, the source holds several entries; their conditions need not be identical. Equal values may be shown once. Records with an inconclusive call do not appear. The source holds several records for some structures; these can differ, active in one and inactive in another. Calls of active or inactive are those of the source. The call rests on the fitted dose curve; in most records, active means well fitted inhibition curve with a large enough effect; inconclusive means small, poorly fitted or top-dose-only effect; inactive means flat fitted curve, though single readings scatter.

Assays:
PC15 = test: qHTS profiling for inhibitors of Plasmodium falciparum proliferation (AID 504749); conditions: P. falciparum in erythrocytes, SYBR Green DNA, 72 h; series mostly up to 28.7 µM
Outline: (§1)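 P. falciparum-infected erythrocytes (0.3% parasitemia, 2.5% hematocrit final) were exposed to compounds for 72 h at 37 C in 5% CO2, then lysed with SYBR Green buffer overnight at room temperature; parasite DNA fluorescence was normalized to artemisinin and DMSO controls.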

PC26 = test: as above; conditions: P. falciparum in erythrocytes, SYBR Green DNA, 72 h; series mostly up to 28.7 µM
Outline: as §1

PC49 = test: as above; conditions: P. falciparum in erythrocytes, SYBR Green DNA, 72 h; series mostly up to 28.7 µM
Outline: as §1

SC27B = test: as above; conditions: P. falciparum in erythrocytes, SYBR Green DNA, 72 h; series mostly up to 28.7 µM
Outline: as §1

TAB109 = test: as above; conditions: P. falciparum in erythrocytes, SYBR Green DNA, 72 h; series mostly up to 28.7 µM
Outline: as §1

TAB113 = test: as above; conditions: P. falciparum in erythrocytes, SYBR Green DNA, 72 h; series mostly up to 28.7 µM
Outline: as §1

TAB165 = test: as above; conditions: P. falciparum in erythrocytes, SYBR Green DNA, 72 h; series mostly up to 28.7 µM
Outline: as §1

W2 = test: as above; conditions: P. falciparum in erythrocytes, SYBR Green DNA, 72 h; series mostly up to 28.7 µM
Outline: as §1

CRL-7250 = normal cell line; test: Cytotoxic Profiling of Annotated Libraries Using Quantitative High-Throughput Screening (AID 1296008); conditions: Five cell lines viability, CellTiter-Glo ATP luminescence, 48-72 h; max response: hits give low values; on max response: on the % scale 0 is the no-effect control and ±100 the full control effect
Outline: (§2)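 Compounds were pin-transferred onto cells and incubated 48 or 72 hr at 37 degree Celsius, 95% humidity. CellTiter-Glo was added, plates sat 10 min at room temperature, then ATP-coupled luminescence was imaged as the viability read-out.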

HEK293 = test: as above; conditions: Five cell lines viability, CellTiter-Glo ATP luminescence, 48-72 h; max response: hits give low values
Outline: as §2

HaCat [1] = test: as above; conditions: Five cell lines viability, CellTiter-Glo ATP luminescence, 48-72 h; max response: hits give low values
Outline: as §2

KB-3-1 = test: as above; conditions: Five cell lines viability, CellTiter-Glo ATP luminescence, 48-72 h; max response: hits give low values
Outline: as §2

NIH3T3 [2] = test: as above; conditions: Five cell lines viability, CellTiter-Glo ATP luminescence, 48-72 h; max response: hits give low values
Outline: as §2

HACAT [3] = test: qHTS assay to identify novel small-molecules to repurpose for Merkel cell carcinoma treatment (AID 1296009); conditions: MCC and control cell lines, CellTiter-Glo viability, 72 h; at 44.8 µM (top of the series) unless noted
Outline: (§3)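 Cells exposed to NPC (8-point) and MIPE (11-point) compound dilutions for 72 hr at 37 degree celsius; viability read by CellTiter-Glo luminescence, normalized to no-cell and DMSO in-plate controls.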

MCC-13 = test: as above; conditions: MCC and control cell lines, CellTiter-Glo viability, 72 h; series mostly up to 46 µM
Outline: as §3

MCC-26 = test: as above; conditions: MCC and control cell lines, CellTiter-Glo viability, 72 h; series mostly up to 46 µM
Outline: as §3

MKL-1 = test: as above; conditions: MCC and control cell lines, CellTiter-Glo viability, 72 h; series mostly up to 46 µM
Outline: as §3

MKL-2 = test: as above; conditions: MCC and control cell lines, CellTiter-Glo viability, 72 h; series mostly up to 46 µM
Outline: as §3

NIH3T3 [4] = test: as above; conditions: MCC and control cell lines, CellTiter-Glo viability, 72 h; at 44.8 µM (top of the series) unless noted
Outline: as §3

HEK293T = test: as above; conditions: MCC and control cell lines, CellTiter-Glo viability, 72 h; at 44.8 µM (top of the series) unless noted
Outline: as §3
Further: nearly all actives have a fitted effect of over 60% in size.
Potency means the concentration at half of the fitted maximal effect.

O=C(O)CNC(=O)c1ccccc1
inactive: Potency (PC15) | Potency (PC26) | Potency (PC49) | Potency (SC27B) | Potency (TAB109) | Potency (TAB113) | Potency (TAB165) | Potency (W2) | max response (CRL-7250) 2.85% | max response (HEK293) -10.7% | outcome (HaCat [1]) | max response (KB-3-1) -0.856% | outcome (NIH3T3 [2]) | outcome (HACAT [3]) | Potency (MCC-13) | Potency (MCC-26) | Potency (MKL-1) | Potency (MKL-2) | outcome (NIH3T3 [4])

Cc1ccc(C(=O)C(C)CN2CCCCC2)cc1 (stereo unspecified)
active: Potency (W2) 6.01 µM | Potency (MKL-2) 10.6 µM
inactive: Potency (PC49) | Potency (SC27B) | max response (CRL-7250) -2.76% and -2.03% | max response (HEK293) 0.201% | outcome (HaCat [1]) inactive; activator | max response (KB-3-1) 7.56% and -13.6% and 2.39% | max response (NIH3T3 [2]) -4.42% | outcome (NIH3T3 [2]) | outcome (HACAT [3]) inactive; activator | Potency (MCC-13) | Potency (MKL-1) | outcome (NIH3T3 [4])

CN1[C@@H]2CC[C@H]1CC(OC(=O)c1c[nH]c3ccccc13)C2 (stereo partly specified)
inactive: max response (CRL-7250) -2.71% | outcome (CRL-7250) | max response (HEK293) 4.73% | outcome (HEK293) | max response (HaCat [1]) 0.428% | outcome (HaCat [1]) | max response (KB-3-1) -8.86% and -5.38% | outcome (NIH3T3 [2]) | outcome (HACAT [3]) | outcome (HEK293T) | Potency (MCC-13) | Potency (MCC-26) | Potency (MKL-1) | Potency (MKL-2) | outcome (NIH3T3 [4])

CC(=O)N(O)CCCCCNC(=O)CCC(=O)N(O)CCCCCNC(=O)CCC(=O)N(O)CCCCCN
inactive: Potency (PC15) | Potency (PC26) | Potency (SC27B) | Potency (TAB109) | Potency (TAB113) | Potency (TAB165) | Potency (W2) | max response (HaCat [1]) -20.9% | max response (KB-3-1) 1.85%
active: Potency (CRL-7250) 2.99 µM | Potency (HEK293) 52.4 nM and 9.44 µM | Potency (HaCat [1]) 1.32 µM | Potency (MKL-1) 3.35 µM

N[C@H](Cc1c[nH]c2ccccc12)C(=O)O
inactive: Potency (PC15) | Potency (PC26) | Potency (PC49) | Potency (SC27B) | Potency (TAB109) | Potency (TAB113) | Potency (TAB165) | Potency (W2) | max response (CRL-7250) -25% | outcome (HEK293) | outcome (HaCat [1]) | max response (KB-3-1) 5.87% | max response (NIH3T3 [2]) 3.07% | outcome (HACAT [3]) | outcome (HEK293T) | Potency (MCC-13) | Potency (MCC-26) | Potency (MKL-1) | Potency (MKL-2)

CC(O)(P(=O)(O)O)P(=O)(O)O
inactive: Potency (PC15) | Potency (PC26) | Potency (PC49) | Potency (SC27B) | Potency (TAB109) | Potency (TAB113) | Potency (TAB165) | Potency (W2) | max response (CRL-7250) 0.923% | outcome (HEK293) | outcome (HaCat [1]) | max response (KB-3-1) 0.618% | max response (NIH3T3 [2]) 0.0838% | outcome (HACAT [3]) | outcome (HEK293T) | Potency (MCC-13) | Potency (MKL-1)

CCC(C(=O)OCCN(CC)CC)c1ccccc1 (stereo unspecified)
inactive: Potency (PC15) | Potency (PC26) | Potency (PC49) | Potency (SC27B) | Potency (TAB109) | Potency (TAB113) | Potency (TAB165) | outcome (CRL-7250) | max response (HEK293) 3.62% | outcome (HaCat [1]) | max response (KB-3-1) -12.7% | max response (NIH3T3 [2]) -17.3% | outcome (HACAT [3]) | Potency (MCC-13) | Potency (MCC-26) | Potency (MKL-1) | Potency (MKL-2)
active: Potency (W2) 15.1 µM

CCN(CCCCOC(=O)c1ccc(OC)c(OC)c1)C(C)Cc1ccc(OC)cc1 (stereo unspecified)
inactive: outcome (CRL-7250) | max response (HEK293) -15.6% | outcome (HaCat [1]) | max response (KB-3-1) -8.65% | max response (NIH3T3 [2]) -18.2% | outcome (HACAT [3]) | Potency (MCC-13) | Potency (MCC-26) | Potency (MKL-1) | Potency (MKL-2)

Oc1ccc(O)cc1
active: Potency (W2) 12 µM | Potency (MKL-1) 5.31 µM | Potency (MKL-2) 4.73 µM
inactive: Potency (PC15) | Potency (PC49) | Potency (SC27B) | Potency (TAB109) | outcome (CRL-7250) | max response (HEK293) -16.2% | outcome (HaCat [1]) | max response (KB-3-1) -4.96% | max response (NIH3T3 [2]) -10.8% | outcome (HACAT [3]) | Potency (MCC-13) | Potency (MCC-26)

CN(C)CCOc1ccccc1Cc1ccccc1
active: Potency (PC49) 2.51 µM | Potency (TAB109) 3.16 µM | Potency (W2) 0.0536 µM
inactive: outcome (CRL-7250) | max response (HEK293) -12.7% | outcome (HaCat [1]) | max response (KB-3-1) -14.6% | max response (NIH3T3 [2]) -2.31% | outcome (HACAT [3]) | Potency (MCC-13) | Potency (MCC-26) | Potency (MKL-1) | Potency (MKL-2)

COC(=O)CCc1ccc(OCC(O)CNC(C)C)cc1 (stereo unspecified)
inactive: max response (CRL-7250) -4.17% and 4.01% | max response (HEK293) 1.57% and 1.48% | max response (HaCat [1]) -0.177% | outcome (HaCat [1]) | max response (NIH3T3 [2]) 1.54% and 3.52% | outcome (HACAT [3]) | Potency (MCC-13) | Potency (MKL-1) | Potency (MKL-2)

Cc1c(N(C)CS(=O)(=O)O)c(=O)n(-c2ccccc2)n1C
inactive: Potency (PC15) | Potency (PC26) | Potency (PC49) | Potency (SC27B) | Potency (TAB109) | Potency (TAB113) | Potency (TAB165) | Potency (W2) | outcome (CRL-7250) | outcome (HEK293) | outcome (HaCat [1]) | max response (KB-3-1) 16.1% | outcome (NIH3T3 [2]) | outcome (HACAT [3]) | outcome (HEK293T) | Potency (MCC-13) | Potency (MCC-26) | Potency (MKL-1) | Potency (MKL-2) | outcome (NIH3T3 [4])

COC(=O)[C@@H]1CC2=CC(=O)CC[C@]2(C)[C@@]23O[C@@H]2C[C@@]2(C)[C@@H](CC[C@@]24CCC(=O)O4)[C@H]13
inactive: Potency (PC15) | Potency (PC26) | Potency (PC49) | Potency (SC27B) | Potency (TAB109) | Potency (TAB113) | Potency (TAB165) | Potency (W2) | max response (CRL-7250) -2.8% | max response (HEK293) 3.69% | outcome (HaCat [1]) | max response (KB-3-1) -7.46% | outcome (NIH3T3 [2]) | outcome (HACAT [3]) | Potency (MCC-13) | Potency (MCC-26) | Potency (MKL-1) | Potency (MKL-2) | outcome (NIH3T3 [4])
